# According to PubChem BioAssay (NCI):
# The panel holds about 79,000 compounds, 15% with a hit somewhere; the sample as a whole holds those more often. Calls of active or inactive are those of the source. No stated cut-off is given here; in the data, active means growth inhibition above about 70%; inactive means the rest.
# Assay: NCI Yeast Anticancer Drug Screen. Data for the wt1 strain (AID 149);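 further: 0% = growth of vehicle-treated wt1 cultures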
# Conditions: S. cerevisiae wt1 strain (SPY 50644) growth inhibition, hits give high values
# Method: Growth inhibition of yeast strains with defined genetic alterations is measured as a screen for potential anti-cancer activity. Selected strains with alterations in DNA damage repair or cell cycle control were exposed to compounds and growth inhibition was measured relative to vehicle treated controls. The strain used in this assay is wt1
SMILES,growth inhibition (at 1.2 µM),growth inhibition (at 3.7 µM),growth inhibition (at 11.0 µM),growth inhibition (at 33.0 µM),growth inhibition (at 100.0 µM)
CC1CCC2(C(=O)O)CCC3(C)C(=CCC4C5(C)CC(O)C(O)C(C)(CO)C5C(O)CC43C)C2C1C (stereo not given),-17% (inactive),-20% (inactive),-17% (inactive),-3% (inactive),80% (active)
COC(=O)c1oc([N+](=O)[O-])c(Cl)c1Cl,26% (inactive),22% (inactive),39% (inactive),89% (active),99% (active)
Cc1cccc2c1N=C(C(F)(F)F)CC2=O,-2% (inactive),-1% (inactive),2% (inactive),1% (inactive),31% (inactive)
COc1ccc(N2C(=O)CC(Cl)C2=O)cc1 (stereo not given),-1% (inactive),10% (inactive),16% (inactive),70% (active),100% (active)
CCCCC(=O)c1c(O)nc2sccn2c1=O,25% (inactive),29% (inactive),52% (inactive),94% (active),98% (active)
CC(=O)C1(O)Cc2c(O)c3c(c(O)c2C(OC2CC(N)C(O)C(C)O2)C1)C(=O)c1ccccc1C3=O (stereo not given),25% (inactive),31% (inactive),88% (active),96% (active),98% (active)
O=C1CC(=O)N(C2CCCCC2)C(=O)N1c1ccccc1S(=O)(=O)Oc1ccccc1,1% (inactive),-5% (inactive),-14% (inactive),12% (inactive),51% (inactive)
CNc1nc(C)nc2c1cnn2-c1ccc([N+](=O)[O-])cc1,3% (inactive),1% (inactive),13% (inactive),12% (inactive),15% (inactive)
